Data published in PubChem BioAssay AID2314 (National Center for Advancing Translational Sciences (NCATS), 2010).
Values joined by “and” are separate entries in the source; they are usually repeats but may differ in a detail not shown here. Equal values may be shown once. Out of some 300,000 compounds screened, about 37,000 (12%) were called active. Many of the other results were omitted from the sample, so actives are more common in it than they were. Values without a mark were called inactive. Rule as the data show it: active = max response mostly above about 13% (no sharp cut-off); inactive = mostly below about 14%.

Assay: Cycloheximide Counterscreen for Small Molecule Inhibitors of Shiga Toxin; also: read at 38.3 µM for the half of the compounds with a filed dose; 0% is about no effect
Conditions: cell reporter, cycloheximide protein synthesis inhibition counterscreen; stronger effect = higher value

Compound	max response
CCOC(=O)c1cn(CC(=O)Nc2ccc(C(C)C)cc2)nn1	-2.13%
COC(=O)C1=C(C(=O)c2ccc(C)cc2)C(c2ccccc2)n2nnnc2N1 (stereo not given)	2.04%
CCOC(=O)c1cc(C(=O)Nc2ccc(S(=O)(=O)Nc3ccc(OC)cc3)cc2)nn1C	3.41%
Cc1cc(/C=C2/SC(=O)N(CC(=O)N3CCCC3)C2=O)ccc1N1CCOCC1	12.3%
Cc1ccc(Nc2nc(N)nc(CN3CCN(Cc4ccccc4)CC3)n2)cc1Cl	-3.89%
COC(=O)N/N=C/c1cn(CCCOc2ccc(C)cc2)c2ccccc12	44.1% (active)
O=Cc1c(Nc2ccccc2Cl)nc2ccccn2c1=O	-2.35%
COc1ccc2nc(Nc3nc4cc5c(cc4s3)OCCO5)sc2c1	33.1% (active)
CC(C)[C@H](NC(=O)N1c2ccccc2NC(=O)[C@@H]1C(C)C)C(=O)N[C@H](C(=O)O)c1ccccc1	5.5%
Cc1nc2cc(-c3ccc(F)cc3)nn2c(N2CCOCC2)c1C	16.4%
O=C(CN1C(=O)NC2(CCCCC2)C1=O)NCCc1c[nH]c2ccccc12	-0.529%
C[N+](C)(C)CCNC(=O)c1cc[n+](Cc2ccccc2)c(/C=N/O)c1	-2.41%
Cc1ccc(Oc2ccc(N)cc2)cc1	14.2% (active)
O=C(O)CCC(=O)Nc1ccc(N2CCOCC2)cc1	-3.84%
CCN(CC(=O)NC(=O)NCc1ccccc1)Cc1nc2ccccc2c(=O)[nH]1	-2.64%
COc1ccc(C(CNC(=O)c2cccnc2SC)N2CCOCC2)cc1 (stereo not given)	-3.3%
Cc1cc(C)c(S(=O)(=O)c2cc(F)ccc2C)c(=O)[nH]1	2.04%
COCCNc1ccc(-c2n[nH]c(=O)c3ccccc23)cc1[N+](=O)[O-]	-0.883%
Cc1cccc(C(=O)N2CCCC(Nc3ccc(C(C)C)cc3)C2)n1 (stereo not given)	17.8%
Cc1onc(C(=O)Nc2ccc3c(c2)OCO3)c1[N+](=O)[O-]	30.6% (active)
Cc1cccc(N2C(=O)SC(N(CC(=O)O)c3cccc(C)c3)C2=O)c1 (stereo not given)	31.1% (active)
CN(C(=O)CSc1nnnn1-c1ccccc1)C1CCCCC1	17.1% (active)
CN(c1ccccc1)S(=O)(=O)c1ccc(Cl)c(C(=O)NCCc2c[nH]c3ccccc23)c1	-2.81%
CC1(C)Cc2cccc(OCC(=O)NCc3ccccc3)c2O1	-11.4%

Compound	max response
O=C(O)c1c(NC(=O)N2CCCC2)sc2c1CCCC2	25.7% (active)
COc1ccccc1NC(=O)C1CCN(C(=O)c2ccc(C(C)(C)C)cc2)CC1	-1.21%
CCN(CC)C(=O)Oc1ccc(Br)cc1C(=O)Nc1ccc(F)c(Cl)c1	11%
Cc1cccc(N2C(=O)c3cccnc3C2=O)c1	7.77%
O=C1c2cccc3cccc(c23)C(=O)N1c1cccc(O)c1	-2.33%
O=C(/C=C\c1cn(-c2ccccc2)nc1-c1cccs1)N1CCOCC1	17.5% (active)
CCOc1ccccc1-c1cc(C(=O)N2CCOCC2)c2ccccc2n1	-3.29%
NNC(=O)c1ccc(Cl)cc1Cl	9.54%
O=C(CSc1nnc2ccccn12)c1ccccc1	49.5% (active)
CCOC(=O)C1=C(O)CSC1=Nc1cccc(Cl)c1	-2.53%
O=C(/C=C/c1ccc(Cl)cc1)NCCCn1ccnc1	13.1% (active)
CC(C)(C)NC(=O)NC(=O)COC(=O)Cc1c(F)cccc1Cl	6.65%
CN(C)c1ccc(-n2cccc2/C=C2/SC(=Nc3ccc(F)cc3)NC2=O)cc1	1.13%
COc1ccc(N2C(=O)C3C(C2=O)C(C(=O)c2ccccc2)N2CCCC32)cc1 (stereo not given)	2.35%
COc1ccc(C(CC(=O)N2CCN(c3ccccc3)CC2)c2c(O)cc(OC)cc2OC)cc1 (stereo not given)	-2.39% and 0.819%
C[C@@H]1CC[C@@]2(OC1)O[C@H]1C[C@H]3[C@@H]4CC=C5C[C@@H](O)[C@H](O)C[C@]5(C)C4CC[C@]3(C)[C@H]1[C@@H]2C (stereo not given in full)	-6.07%
C=CCNc1ncnc2ccc(Br)cc12	-5.1%
Cc1ccccc1CN1C[C@@H]2C[C@@H](c3cn(C)nc3-c3ccccc3)N3CCC[C@@]23C1=O	-1.2%
O=C(/C=C/c1ccc(F)cc1)Nc1cccc(S(=O)(=O)Nc2cccc(C(F)(F)F)c2)c1	-2.37%
Cc1cccc(CSc2nnc(Cn3c(=O)sc4ccccc43)n2C)c1	-3.59%
CCCCCC(=O)Nc1ccc(S(=O)(=O)Nc2ccc(Cl)nn2)cc1	5.65%
COCCNC(=O)COc1ccc(C)c(C)c1	9.18%
Cc1ccc(N2CCN(C(=O)c3cccs3)CC2)c(C)c1	1.82%
COCCNC(=O)COc1ccccc1C	0.731%

Compound	max response
CCC(C)NCC(=O)Nc1ccc([N+](=O)[O-])cc1C(=O)Nc1ccccc1F (stereo not given)	9.91%
CCOc1ccc(NC(=S)NC(=O)/C=C/c2ccc(OC)cc2)c([N+](=O)[O-])c1	9.22%
O=C(Nc1cccc2ccccc12)c1onc2c1CCCC2	43.2% (active)
O=C(Nc1ccc(Br)cn1)c1ccc([N+](=O)[O-])o1	48.9% (active)
O=C(Nc1ccccc1)C1CCN(C(=O)c2ccc(Br)cc2)CC1	11.6%
CCC1(C)Cc2c(sc3nc(SC)nc(N)c23)CO1 (stereo not given)	8.94%
Cc1[nH]n(C(N)=S)c(=O)c1N=Nc1ccc(Cl)cc1Cl	12.2%
CN1C(=O)c2ccc(NC(=O)C3CCCCC3)cc2C1=O	1.88%
Cc1ccc(/C([O-])=C(/C(=S)NCc2ccco2)[n+]2ccccc2)cc1[N+](=O)[O-]	-1.29%
O=C(NCCc1ccccc1)C1CCC(Cn2c(=O)c3ccccc3n(Cc3cccnc3)c2=O)CC1 (stereo not given)	-1.63%
C/C=C/c1ccc(OCCCCN2CCC(C)CC2)c(OC)c1	0.514%
CN(C)S(=O)(=O)c1ccc(NC(=O)COC(=O)c2n[nH]c3ccccc23)cc1	-0.614%
Cc1ccc(-n2nc(C)c(/C=N/NC(=O)c3cccs3)c2Cl)cc1	41.5% (active)
CC(=O)Nc1ccc(-c2nc3ccccc3o2)cc1	35.3% (active)
O=c1c2ccccc2ncn1CCCCOc1ccccc1F	1.24%
O=C(NC1CCCC1)C(c1ccco1)N(C(=O)c1ccco1)c1ccc(F)cc1 (stereo not given)	-3.92%
CCOC(=O)C1=C(O)/C(=C/c2ccc(OCC(=O)Nc3ccc(C)cc3)cc2)N=C1C	-7%
Cn1c(CCN2CCCCCC2)nc2cc(NC(=O)Nc3ccccc3)ccc21	59.7% (active)
O=C(O)CN1c2cccc3cccc(c23)S1(=O)=O	8.16%
COc1ccc(CSc2nnnn2-c2ccc(O)cc2)cc1F	-3.78%
Oc1ccc(N=Cc2sc3ccccc3c2Cl)cc1	25.7% (active)
O=C1C(=O)N(c2ccccc2)c2ccccc21	-2.88%
COc1ccc(C2(O)C(=O)Nc3ccccc32)cc1 (stereo not given)	-3.25%
Cc1cccc(NC(=O)c2cccc(C(=O)Nc3cccc(C)c3C)n2)c1C	-2.9%

Compound	max response
O=C(Oc1cccc(NC2=NS(=O)(=O)c3ccccc32)c1)c1ccncc1	-1.79%
O=S(=O)(c1ccc(Cl)cc1)N1CCCN(c2ccc(C(F)(F)F)cn2)CC1	-1.58%
CSCCC(NS(=O)(=O)c1ccccc1F)C(=O)N1CC=C(c2ccccc2)CC1 (stereo not given)	-2.39%
COC(=O)c1ccc(S(=O)(=O)NCc2ccccc2)n1C	-1.21%
O=C(NCCCN1CCCCCC1)c1ccc(N2CCCC2=O)cc1	-4.57%
O=C(Nc1ccc(Br)cn1)C1CCN(S(=O)(=O)c2cccs2)CC1	2.63%
O=C(CCN1C(=O)c2ccncc2C1=O)Nc1ccc2c(c1)OCCO2	1.67%
Cc1ccc(C(=O)NC(=S)NCc2cccnc2)cc1	18.8%
CN(C)C(=O)Oc1ccc2c(c1)O/C(=C\c1ccccc1)C2=O	44.1% (active)
CCC(=O)N(Cc1cc2ccccc2[nH]c1=O)c1ccc(OC)cc1	-1.99%
Cc1ccc(S(=O)(=O)NCC(=O)Nc2ccc3c(c2)OCCO3)cc1	6.27%
CC(C)C(=O)Nc1cccc(C(=O)Nc2ccc3c(c2)OCO3)c1	58.7% (active)
Cc1ccc(C2C(C#N)C(C#N)N3CCCN23)cc1 (stereo not given)	14.4%
CCCc1c(C(=O)N/N=C(\C)CCc2ccc(OC)cc2)nnn1-c1nonc1N	11%
O=C(Nc1cccnc1)c1cc(Cl)ccc1Cl	1.75%
Cc1ccc2c(C)c(C(=O)N(C)Cc3ccncn3)oc2c1C	-3.14%
CCn1c(SCC(=O)N(C)C2CCS(=O)(=O)C2)nnc1-c1cccs1 (stereo not given)	-1.86%
CCOc1ccccc1NC(=S)N1CCN(c2cccc(C)c2C)CC1	-1.77%
Cn1c(=O)c([N+](=O)[O-])c(Oc2ccccc2)c2ccccc21	-2.35%
COCCCn1c(SCc2cccc(OC)c2)nc2cc(OC)c(OC)cc2c1=N	6.77%
Cc1nc(CNS(=O)(=O)c2cccnc2)cs1	-2.9%
CON(C)S(=O)(=O)c1ccc2c(c1)NC(=O)C1CCCN21 (stereo not given)	-1.81%
COc1ccc(CN2C(=O)C(C)S/C2=N/N=C/c2ccco2)cc1 (stereo not given)	31.9% (active)
